# Compound activity as filed in PubChem.
# This excerpt belongs to a sample that is enriched for hits.
# NSD2 block: inhibitors of human NSD2 methyltransferase; NSD2-SET H3K36me1 DELFIA fluorescence, biochemical; hit rate 0.07% among 44,000; inhibition, % at 12.5 µM; in the data active = inhibition above about 54%, passing the limit was not always enough;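 also: inhibitors reduce the monomethyl H3K36 fluorescence signal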
# * = called active by the depositor.
SMILES,NSD2 block
O=C(NO)c1ccc(C(=O)N/N=C/c2cccc(Oc3ccccc3)c2)cc1,1
NC(=S)Cc1c(Cl)sc2ccc(Cl)cc12,-1
COc1ccc(CC(=O)n2nc(-c3ccc(Cl)cc3)nc2NCc2ccco2)cc1OC,-3
CC1(C)[C@H]2CC=C(/C=N\NC(=O)CCCCC(=O)NO)[C@@H]1C2,-4
Cc1ccsc1/C=N/NC(=O)CCCCCC(=O)Nc1ccccc1O,2
CCCC(O)/C(=C/C1=C(C(=O)CC(CC(=O)O)OC(N)=O)C(=O)c2cccc(O)c2C1=O)CC(C(=O)O)[N+](C)(C)C (stereo unspecified),-3
O=C(O)CCCCCCC(=O)N/N=C/CCC1CCCCC1,2
O=C(N/N=C/c1cc(Cl)cc(Cl)c1O)c1ccccn1,-5
C[C@H](CO)N1C[C@H](C)[C@H](CN(C)Cc2ccc(C(=O)Nc3ccccc3N)cc2)Oc2ccc(NC(=O)Nc3ccc(C(F)(F)F)cc3)cc2CC1=O,-7
C=C1C(=O)O[C@H]2C1CCC(C)=C1C(=O)C=C(C)[C@@H]12 (stereo partly specified),5
COC(=O)c1sccc1-c1ccc(-c2ccn(C(=O)c3ccc(Cl)cc3)n2)o1,-1
O=C(NO)c1ccc(C(=O)N/N=C/c2cccc(O)c2O)cc1,3
CC1(C)[C@H]2CC=C(/C=N\NC(=O)CCCCCC(=O)Nc3ccccc3O)[C@@H]1C2,-6
C/C=C1/CN[C@H]2Cc3c([nH]c4ccccc34)C(=O)C[C@H]1C2C(=O)OC (stereo partly specified),-6
C[C@@H]1O[C@@H](Oc2ccc(C3Oc4cc(O)cc(O)c4C(=O)C3O)cc2O)[C@H](O)[C@H](O)[C@H]1O (stereo partly specified),33
COc1cc(/C=C/C=O)cc(OC)c1O,3
NC(=O)COc1ccccc1/C=N/NC(=O)c1ccc(C(=O)NO)cc1,0
CC1=CC(=O)OC1(O)CCC(C)CC(=O)O (stereo unspecified),75*
COc1cc(/C=N/NC(=O)c2ccc(C(=O)NO)cc2)cc(OC)c1OC,1
CC(=O)O[C@@H]1CC[C@@]2(C)C(CC[C@@H](C)[C@]23Cc2c(O)cc4c(c2O3)CNC4=O)C1(C)C (stereo partly specified),-12
CC1CC[C@@]2(OC1)O[C@H]1CC3C4CC=C5C[C@@H](O[C@@H]6O[C@H](CO)[C@@H](O[C@@H]7O[C@@H](C)[C@H](O)[C@@H](O)[C@H]7O)[C@H](O)[C@H]6O[C@@H]6O[C@@H](C)[C@H](O)[C@@H](O)[C@H]6O)CC[C@]5(C)C4CC[C@]3(C)[C@@]1(O)[C@@H]2C (stereo partly specified),-2
O=C(NO)c1ccc(C(=O)N/N=C/c2ccc3ccccc3c2)cc1,62*
CCN(CC)c1ccc(/C=N/NC(=O)c2ccc(C(=O)NO)cc2)c(O)c1,11
O=C(NO)c1ccc(C(=O)N/N=C/c2ccc(F)cc2)cc1,4
